The text below walks through data of publication PMC7862700, “An all-to-all approach to the identification of sequence-specific readers for epigenetic DNA modifications on cytosine”.

Holding throughout (experiment): DAPPL (digital affinity profiling via proximity ligation, sequencing); 10 mM Tris-HCl pH 7.5, 50 mM NaCl, 1 mM DTT, 4% glycerol, room temperature, 30 min; GST-TFs on glutathione beads, 16-mer random dsDNA library, 0.1% formaldehyde crosslink after washing; high values mean tight binding
What all share (details): protein: recombinant; tags: N-terminal GST; dsDNA, one strand shown

The target in test [1] is T1, ERF (Homo sapiens, UniProt P50548 1-548).
T1 sequence: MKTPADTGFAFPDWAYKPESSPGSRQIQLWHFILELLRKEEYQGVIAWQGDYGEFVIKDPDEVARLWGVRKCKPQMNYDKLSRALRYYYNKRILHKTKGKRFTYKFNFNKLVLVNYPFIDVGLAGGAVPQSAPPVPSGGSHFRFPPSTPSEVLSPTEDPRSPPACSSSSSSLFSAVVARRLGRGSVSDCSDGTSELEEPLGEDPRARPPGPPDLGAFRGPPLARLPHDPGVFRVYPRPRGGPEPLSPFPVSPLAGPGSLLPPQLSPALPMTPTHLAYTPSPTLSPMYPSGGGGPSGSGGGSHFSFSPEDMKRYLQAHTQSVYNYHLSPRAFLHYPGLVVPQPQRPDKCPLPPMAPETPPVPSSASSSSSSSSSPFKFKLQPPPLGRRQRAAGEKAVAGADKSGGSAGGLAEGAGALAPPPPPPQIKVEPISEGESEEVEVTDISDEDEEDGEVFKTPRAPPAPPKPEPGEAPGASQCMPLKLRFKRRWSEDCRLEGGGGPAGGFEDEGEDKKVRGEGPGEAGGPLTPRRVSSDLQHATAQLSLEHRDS
The essentials: (§1)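 Binding signal is each hexamer's read frequency for a factor divided by its frequency in the tag-only sample. The factors were GST-fused human transcription factors from yeast, captured on glutathione beads, DNA-barcoded and pooled with that sample. Pools were incubated with 200 nmole of a random double-stranded 16-mer DNA library in Tris/NaCl/DTT/glycerol buffer at room temperature for 30 min, then washed, crosslinked with 0.1% formaldehyde, proximity-ligated with BsaI/T4 ligase (1 h, 37 °C), PCR-amplified and sequenced on an Illumina NextSeq500.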

Test [2] addresses T2, ETV3L (Homo sapiens, UniProt Q6ZN32 1-361).
T2 sequence: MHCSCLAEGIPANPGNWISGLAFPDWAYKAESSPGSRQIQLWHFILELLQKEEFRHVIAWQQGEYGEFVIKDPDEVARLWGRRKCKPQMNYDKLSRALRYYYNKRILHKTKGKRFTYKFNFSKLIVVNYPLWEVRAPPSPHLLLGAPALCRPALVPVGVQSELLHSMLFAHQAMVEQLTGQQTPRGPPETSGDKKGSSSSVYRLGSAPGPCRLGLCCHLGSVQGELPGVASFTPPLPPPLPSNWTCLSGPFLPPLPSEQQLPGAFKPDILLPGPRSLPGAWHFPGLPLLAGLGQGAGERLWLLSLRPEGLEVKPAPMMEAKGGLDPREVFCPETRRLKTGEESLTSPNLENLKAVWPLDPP
The essentials:
as §1

Test [3] deals with T3, ETS2 (Homo sapiens, UniProt P15036 1-469).
T3 sequence: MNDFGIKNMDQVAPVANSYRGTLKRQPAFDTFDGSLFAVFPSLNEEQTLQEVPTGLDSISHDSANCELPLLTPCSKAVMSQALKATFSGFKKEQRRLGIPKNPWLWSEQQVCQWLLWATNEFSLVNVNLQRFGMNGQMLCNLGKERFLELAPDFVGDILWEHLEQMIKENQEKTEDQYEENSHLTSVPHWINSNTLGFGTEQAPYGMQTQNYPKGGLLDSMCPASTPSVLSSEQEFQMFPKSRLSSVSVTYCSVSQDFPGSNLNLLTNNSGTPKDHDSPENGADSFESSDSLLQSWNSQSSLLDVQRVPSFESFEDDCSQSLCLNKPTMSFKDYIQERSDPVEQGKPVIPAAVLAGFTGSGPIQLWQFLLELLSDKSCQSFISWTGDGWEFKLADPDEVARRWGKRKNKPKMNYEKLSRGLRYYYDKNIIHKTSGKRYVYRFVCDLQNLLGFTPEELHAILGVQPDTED
The method in brief:
as §1

For test [4], the target named is T4, SPDEF (Homo sapiens, UniProt O95238 1-335).
T4 sequence: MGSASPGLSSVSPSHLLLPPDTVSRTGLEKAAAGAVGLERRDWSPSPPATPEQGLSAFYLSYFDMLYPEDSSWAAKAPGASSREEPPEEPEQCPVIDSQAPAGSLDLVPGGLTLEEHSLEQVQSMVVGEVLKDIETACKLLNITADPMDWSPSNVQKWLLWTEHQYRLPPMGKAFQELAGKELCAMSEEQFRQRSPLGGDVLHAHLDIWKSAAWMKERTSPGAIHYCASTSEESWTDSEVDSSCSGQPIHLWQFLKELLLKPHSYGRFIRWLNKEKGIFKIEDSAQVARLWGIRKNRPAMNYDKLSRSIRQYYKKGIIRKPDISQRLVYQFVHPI
The method in brief: as §1

Test [5] concerns the target T5, ETV7 (Homo sapiens, UniProt Q9Y603 1-341).
T5 sequence: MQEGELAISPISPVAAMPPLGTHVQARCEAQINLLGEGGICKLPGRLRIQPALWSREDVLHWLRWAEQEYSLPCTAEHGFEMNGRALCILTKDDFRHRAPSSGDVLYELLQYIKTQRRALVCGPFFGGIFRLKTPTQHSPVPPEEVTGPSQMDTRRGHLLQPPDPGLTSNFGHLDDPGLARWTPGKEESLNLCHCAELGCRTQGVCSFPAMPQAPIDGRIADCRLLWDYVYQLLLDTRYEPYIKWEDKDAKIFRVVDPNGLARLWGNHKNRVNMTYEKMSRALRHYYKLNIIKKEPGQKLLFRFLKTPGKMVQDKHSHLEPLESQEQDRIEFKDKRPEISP
The essentials:
as §1

Test [6] has as its target T6, ELF5 (Homo sapiens, UniProt Q9UKW6-2 1-255).
T6 sequence: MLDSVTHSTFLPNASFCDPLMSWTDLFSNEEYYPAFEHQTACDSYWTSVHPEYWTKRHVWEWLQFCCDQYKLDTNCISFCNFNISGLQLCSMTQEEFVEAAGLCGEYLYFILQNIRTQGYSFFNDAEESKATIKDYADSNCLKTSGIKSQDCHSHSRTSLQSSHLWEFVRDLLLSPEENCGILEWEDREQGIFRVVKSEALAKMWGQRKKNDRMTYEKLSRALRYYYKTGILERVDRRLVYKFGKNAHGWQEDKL
The essentials:
as §1

Test [7] concerns the target T7, ETV3 (Homo sapiens, UniProt P41162-2 1-143).
T7 sequence: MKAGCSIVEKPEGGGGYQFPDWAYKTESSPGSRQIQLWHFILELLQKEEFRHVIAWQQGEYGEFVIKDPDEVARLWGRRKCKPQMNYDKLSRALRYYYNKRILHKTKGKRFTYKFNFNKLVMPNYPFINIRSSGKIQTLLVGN
The method in brief:
as §1

Test [8] has as its target ETV6 (Homo sapiens, UniProt P41212 1-452). The essentials:
as §1

Chain of ETV6 (P41212 whole entry): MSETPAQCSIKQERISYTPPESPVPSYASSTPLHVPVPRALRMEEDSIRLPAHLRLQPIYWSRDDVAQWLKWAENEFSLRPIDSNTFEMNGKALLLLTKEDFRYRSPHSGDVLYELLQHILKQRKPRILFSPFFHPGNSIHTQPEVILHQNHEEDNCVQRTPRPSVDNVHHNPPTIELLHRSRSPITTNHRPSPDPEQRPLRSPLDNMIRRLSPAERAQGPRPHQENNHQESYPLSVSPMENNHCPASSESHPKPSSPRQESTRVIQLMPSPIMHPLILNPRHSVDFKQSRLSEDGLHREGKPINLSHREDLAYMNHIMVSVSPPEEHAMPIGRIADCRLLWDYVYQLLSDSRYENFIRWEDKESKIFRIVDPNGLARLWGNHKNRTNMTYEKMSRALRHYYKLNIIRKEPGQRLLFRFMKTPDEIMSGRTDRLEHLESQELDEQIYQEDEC

Take TAGTAC: the binding signal in test [1] is 1.13 fold enrichment (6-mer frequency, TF over GST control); in test [2], 1.1 fold enrichment (6-mer frequency, TF over GST control); in test [3], 1.17 fold enrichment (6-mer frequency, TF over GST control); in test [4], 1.14 fold enrichment (6-mer frequency, TF over GST control); in test [5], 1.17 fold enrichment (6-mer frequency, TF over GST control); in test [6], 1.17 fold enrichment (6-mer frequency, TF over GST control). Besides, the binding signal is 1.27 fold enrichment (6-mer frequency, TF over GST control) in test [7] and 1.22 fold enrichment (6-mer frequency, TF over GST control) in test [8].
On to CTGGTA, for which the binding signal is 1.28 fold enrichment (6-mer frequency, TF over GST control) in test [1]; 1.34 fold enrichment (6-mer frequency, TF over GST control) in test [2]; 1.32 fold enrichment (6-mer frequency, TF over GST control) in test [3]; 1.4 fold enrichment (6-mer frequency, TF over GST control) in test [4]; 1.4 fold enrichment (6-mer frequency, TF over GST control) in test [5]; 1.35 fold enrichment (6-mer frequency, TF over GST control) in test [6]. Further, the binding signal was 1.29 fold enrichment (6-mer frequency, TF over GST control) in test [7] and 1.29 fold enrichment (6-mer frequency, TF over GST control) in test [8].
On to ACCTTA, for which the binding signal in test [1] is 1.29 fold enrichment (6-mer frequency, TF over GST control); in test [2] it was 1.19 fold enrichment (6-mer frequency, TF over GST control); in test [3], 1.16 fold enrichment (6-mer frequency, TF over GST control); in test [4], 1.3 fold enrichment (6-mer frequency, TF over GST control); in test [5], 1.21 fold enrichment (6-mer frequency, TF over GST control); in test [6], 1.26 fold enrichment (6-mer frequency, TF over GST control). Besides, the binding signal in test [7] was 1.17 fold enrichment (6-mer frequency, TF over GST control); in test [8], 1.21 fold enrichment (6-mer frequency, TF over GST control).
Consider TCTTCT, for which the binding signal is 1.24 fold enrichment (6-mer frequency, TF over GST control) in test [1]; 1.29 fold enrichment (6-mer frequency, TF over GST control) in test [2]; 1.23 fold enrichment (6-mer frequency, TF over GST control) in test [3]; 1.16 fold enrichment (6-mer frequency, TF over GST control) in test [4]; 1.06 fold enrichment (6-mer frequency, TF over GST control) in test [5]; 1.19 fold enrichment (6-mer frequency, TF over GST control) in test [6]. Moreover, the binding signal was 1.25 fold enrichment (6-mer frequency, TF over GST control) in test [7] and 1.29 fold enrichment (6-mer frequency, TF over GST control) in test [8].
On to CCATTT, for which the binding signal was 1.32 fold enrichment (6-mer frequency, TF over GST control) in test [1]; 1.25 fold enrichment (6-mer frequency, TF over GST control) in test [2]; 1.41 fold enrichment (6-mer frequency, TF over GST control) in test [3]; 1.21 fold enrichment (6-mer frequency, TF over GST control) in test [4]; 1.24 fold enrichment (6-mer frequency, TF over GST control) in test [5]; 1.31 fold enrichment (6-mer frequency, TF over GST control) in test [6]. Moreover, the binding signal in test [7] was 1.34 fold enrichment (6-mer frequency, TF over GST control); in test [8] it was 1.34 fold enrichment (6-mer frequency, TF over GST control).
ACATAA: the binding signal in test [1] was 1.05 fold enrichment (6-mer frequency, TF over GST control); in test [2], 1.1 fold enrichment (6-mer frequency, TF over GST control); in test [3], 1.07 fold enrichment (6-mer frequency, TF over GST control); in test [4], 1.03 fold enrichment (6-mer frequency, TF over GST control); in test [5], 1.11 fold enrichment (6-mer frequency, TF over GST control); in test [6], 1.09 fold enrichment (6-mer frequency, TF over GST control). In addition, the binding signal was 1.09 fold enrichment (6-mer frequency, TF over GST control) in test [7] and 1.08 fold enrichment (6-mer frequency, TF over GST control) in test [8].
As for ACACTT, the binding signal was 1.51 fold enrichment (6-mer frequency, TF over GST control) in test [1]; 1.64 fold enrichment (6-mer frequency, TF over GST control) in test [2]; 1.76 fold enrichment (6-mer frequency, TF over GST control) in test [3]; 1.61 fold enrichment (6-mer frequency, TF over GST control) in test [4]; 1.78 fold enrichment (6-mer frequency, TF over GST control) in test [5]; 2.02 fold enrichment (6-mer frequency, TF over GST control) in test [6]. For the same sequence, the binding signal in test [7] is 1.66 fold enrichment (6-mer frequency, TF over GST control); in test [8] it was 1.95 fold enrichment (6-mer frequency, TF over GST control).
